Screens deposited in PubChem by National Center for Advancing Translational Sciences (NCATS).
A selection: hits, their analogues and other compounds. The true share with any hit is near 0.68%.
RE007 growth inh: less growth of the S. pombe RE007 Vpr strain; S. pombe RE007 Vpr strain, BacTiter-Glo ATP luminescence, 24 h; Potency, µM (top dose mostly 92.2 µM), for inactives: top-dose activity change, negative = less growth, usual class: inhibitors; hit rate 0.21% among 360,000; AID 651644; active = well fitted falling curve with a large enough effect; inconclusive = small, poorly fitted or top-dose-only effect; inactive = no such curve, though single readings can be large or run the other way; also: nearly all actives have a fitted effect of over 50% in size
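Fission yeast RE007 carrying one integrated HIV-1 vpr copy, seeded at OD 0.01 in PMG+AL medium with 23 nL pinned compound. Grown 24 h at 30 degrees; viability read by BacTiter-Glo luminescence after 5 min.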
LmPK inhibitor: LmPK (Leishmania mexicana) enzyme inhibition; Q27686; purified LmPK, Kinase-Glo ATP luminescence, 1 h; Potency, µM (titrated, usually from 57.5 µM), inactives show at the highest dose activity change, negative = inhibition, hits mostly inhibitors; hit rate 0.37% among 290,000; AID 1721
Target sequence (Q27686 whole entry, looked up): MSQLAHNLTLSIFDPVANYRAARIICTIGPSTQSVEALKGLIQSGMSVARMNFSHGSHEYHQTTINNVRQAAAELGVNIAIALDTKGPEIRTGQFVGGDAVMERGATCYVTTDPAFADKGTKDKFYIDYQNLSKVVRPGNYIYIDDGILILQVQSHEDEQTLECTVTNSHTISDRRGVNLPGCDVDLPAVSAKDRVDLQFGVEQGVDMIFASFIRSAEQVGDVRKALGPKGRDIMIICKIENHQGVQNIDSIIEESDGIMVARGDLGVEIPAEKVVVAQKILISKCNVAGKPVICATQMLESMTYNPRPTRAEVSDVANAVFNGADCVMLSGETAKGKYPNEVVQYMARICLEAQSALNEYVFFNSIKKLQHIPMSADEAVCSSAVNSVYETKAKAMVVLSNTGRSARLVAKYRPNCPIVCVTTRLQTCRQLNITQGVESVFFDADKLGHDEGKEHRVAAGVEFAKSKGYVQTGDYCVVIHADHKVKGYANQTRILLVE
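Purified LmPK (0.1 nM) with 0.5 mM PEP and 0.1 mM ADP in imidazole buffer pH 7.2 with MgCl2/KCl, 1 h at room temperature. ATP formed was read by luciferase luminescence and normalized to no-enzyme and uninhibited controls.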
Tb PYK inh: inhibitors of Trypanosoma brucei pyruvate kinase. TbPYK enzyme, Kinase-Glo Plus ATP luminescence, 45 min. Potency, µM (doses to about 76.8 µM), for the others: top-dose activity, negative = inhibition, actives largely listed as inhibitors. hit rate 0.12% among 410,000; also: nearly all actives have a fitted effect of over 50% in size
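Quantitative HTS: titrated library compounds versus trypanosomal pyruvate kinase in TEA buffer (pH 7.2) containing KCl, MgCl2, BSA and Tween-20. Reactions were initiated with ADP, 130 uM final. Kinase-Glo Plus luminescence was read after 45 min at RT.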
AMA1 RON2 block: inhibitors of Plasmodium falciparum AMA1-RON2 interaction; AlphaScreen AMA1-biotinylated RON2 peptide binding; Potency, µM (highest dose often 58.2 µM), without a hit: top-dose activity change, negative = inhibition, most hits filed as inhibitors; hit rate 0.2% among 360,000; AID 720542;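 also: 0% = vehicle wells and -100% = peptide control; nearly all actives have a fitted effect of over 45% in size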
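AMA1 (3D7) with his tag at 25 nM final met compounds first, then biotinylated RON2 peptide at 25 nM; detection used donor plus acceptor beads, 10 µg/mL apiece, read by AlphaScreen after 30 min at room temperature.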
* hit, by the source's call; ? = inconclusive; nt = no result given; [ ] = another dose, or the depositor's remark. Unless noted, calls follow the shape of the dose curve; as a rule, active = well fitted curve in the direction sought with a large enough effect; inconclusive = small, poorly fitted or top-dose-only effect, or another doubt; inactive = no such curve, though single readings can be large; an effect the other way counts as inactive or inconclusive. Unless noted, % is scaled to controls: 0 for no effect and ±100 for the full control effect; potency is read from the fitted curve at half-maximal effect.

SMILES	RE007 growth inh	LmPK inhibitor	Tb PYK inh	AMA1 RON2 block
O=C(Nc1nnc(C2CC2)s1)C1Cc2ccccc2CN1S(=O)(=O)c1cccs1 (stereo not given)	0%	0%	-1%	0%
Cc1cccc2nc(=S)n(C(=O)c3ccco3)n12	-22%	13µM*	-20%	11%
Cc1csc(NC(=O)c2ccc3ccccc3n2)n1	-27%	-10%	4%	36%
COc1ccc(OC)c(-n2c(-c3cc(-c4ccc(F)cc4)n[nH]3)n[nH]c2=S)c1	-14%	14µM*	?	74%
COc1ccccc1NS(=O)(=O)c1cccc(NC(=O)C2CC(=O)N(Cc3ccccc3)C2)c1 (stereo not given)	16%	2%	-4%	-4%
Cc1cc(F)c(F)cc1C(=O)N1CCCC1	10%	4%	-3%	-1%
Oc1ccc(/C=N/Nc2nn3cnnc3c3ccccc23)cc1	-23%	14µM*	0%	73%
Cc1ccc(N=C2NC(=O)/C(=C/c3cccn3C)S2)cc1	0%	-1%	-4%	?
O=c1[nH]cc(-c2ccc(Br)cc2)n1Cc1ccccc1	21%	6%	2%	-25%
COC(=O)c1sccc1NC(=O)c1cccc(OC)c1	-10%	1%	-15%	44%
COC(=O)COc1cc(Br)c(/C=C2/SC(=O)N(CC(=O)N3CCCC3)C2=O)cc1OC	5%	-2%	1%	32%
COc1ccc(CCN(C)C2CC(=O)N(c3ccccc3)C2=O)cc1OC (stereo not given)	6.3µM*	1%	-2%	-5%
COc1cccc(/C=N/Nc2nc3ccccc3n3cnnc23)c1	14%	4%	-1%	12%[11.6 µM]
CCCCn1c(-c2csc(CC)c2)n[nH]c1=S	-4%	?	4µM*	61%
CCOC(=O)c1csc(-c2sccc2Br)n1	?	16µM*	-22%	11%
Nc1ccc2nc(-c3cc(Cl)c(N)c(Cl)c3)[nH]c2c1	1%	16µM*	-4%	?
O=C1C(c2ccccc2)=C(N2CC2)c2ccccc21	?	0%	1%	28µM*
O=C1NC(=O)C(=Cc2ccc(Sc3ccccc3)o2)C(=O)N1	0%	?	40µM*	-19%
O=C(c1ccco1)n1c(=S)nc2ccccn21	-4%	14µM*	-19%	26%
CC(=O)Nc1ccc(-n2nnnc2SCC(=O)Nc2cccc(NC(=O)c3ccco3)c2)cc1	-5%	7%	-1%	?
Clc1ccc2nc(-c3ccc4c(c3)OCO4)cn2c1	?	?	-7%	-2%
Cc1ccc(C(C[N+](=O)[O-])c2c(C)[nH]n(-c3ccccc3)c2=O)cc1 (stereo not given)	20µM*	0%	5%	-4%
O=C(c1cccc(F)c1)N1CCN(C2CCCCC2)CC1	-20%	2%	3%	-11%
Cc1cc2oc(C(=O)N(Cc3ccc(N(C)C)cc3)CC3CCCO3)c(C)c2cc1C (stereo not given)	20%	-2%	9%	14µM*
CCOc1ccc(-c2cn3ccccc3n2)cc1	?	13µM*	?	0%
SMILES	RE007 growth inh	LmPK inhibitor	Tb PYK inh	AMA1 RON2 block
O=C(Nc1nc2ccccc2s1)c1c(F)cccc1Cl	-23%	-1%	5%	-1%
Cc1ccc(NC(=O)c2ccccc2O)cc1	32µM*	-24%	-7%	0%
O=C(NCC1CCCO1)c1sc(=S)n2c1[nH]c(=O)c1ccc(C(=O)N3CCCCC3)cc12 (stereo not given)	-7%	20µM*	?	7%
COc1cc(/C=C/[N+](=O)[O-])ccc1OC(=O)c1cccnc1	8.9µM*	-4%	?	-13%
COc1ccc(NC(=O)c2ocnc2C)cc1OC	4%	-12%	-3%	5%
Cn1c(-c2ccc(Br)o2)nc2cc(Br)ccc21	-8%	-25%	?	-15%
Cc1cccc(-n2c(CNC(=O)c3cccc([N+](=O)[O-])c3C)n[nH]c2=S)c1	-8%	-1%[11.5 µM]	8.9µM*	-28%
O=C(CCN1CCc2ccccc2C(c2ccccc2)C1)c1ccc2c(c1)OCCO2 (stereo not given)	5.6µM*	-1%	?	-14%
Cc1[nH]n(-c2ccccc2)c(=O)c1C(C[N+](=O)[O-])c1ccc(Cl)cc1 (stereo not given)	28µM*	1%	-5%	-19%
COc1ccc(-c2ccc(C(=O)NCc3ccc(N(C)C)cc3)c3occc23)c(C)c1	-3%	nt	-1%	8.9µM*
COc1ccc(OC)c(-n2c(-c3cc(-c4ccco4)[nH]n3)n[nH]c2=S)c1	8%	5%	3.2µM*	22%
Cc1nc2nc(-c3ccc(F)cc3)cn2nc1C	nt	?	?	6%
Cc1cccnc1NC(=S)NCc1ccco1	-14%	1%	?	-11%
CCN(CC)c1ccc(NC(=O)c2ccc3c(c2)c(C)c(C)n3C)cc1	6%	-5%	-11%	7.9µM*
Cc1ccc(NC(=O)N2CC=C(c3c[nH]c4ccccc34)CC2)cc1Cl	nt	nt	-4%	nt
COc1ccc(CCN2C(=O)CCC2(C)C(=O)NCc2cccnc2)cc1OC (stereo not given)	0%	-9%	0%	0%
O=C(Nc1ccccc1)c1ccccc1O	-30%	-2%	-8%	6%
CCN(CC)c1ccc(NC(=O)C(NS(=O)(=O)c2cccs2)C(C)C)c(C)c1 (stereo not given)	nt	nt	-12%	nt
Cn1nc(C(F)(F)F)c(/C=N/OC(=O)c2ccccc2)c1Sc1ccc(Cl)cc1	14%	0%	-7%	8%
O=S(=O)(Nc1cc(Sc2ncn[nH]2)c(O)c2ccccc12)c1ccccc1	?	14µM*	?	35%
CC(C)OCCCn1c(-c2ccc(Br)cc2)c[nH]c1=S	9%	13µM*	?	11%
Cc1cc2ncn(-c3nnnn3-c3ccccc3)c2cc1C	6%	10%	3%	6%
COc1ccc(N=Nc2cc(C)ccc2O)cc1	-21%	?	3%	?
COc1cccc(CNC(=O)C2CCCN(S(=O)(=O)c3c(C)noc3/C=C/N(C)C)C2)c1 (stereo not given)	-14%	6%	0%	-10%
CCCCn1c(-c2csc3c2CCC(C)C3)n[nH]c1=S (stereo not given)	-15%	18µM*	?	11%
SMILES	RE007 growth inh	LmPK inhibitor	Tb PYK inh	AMA1 RON2 block
CC(=O)Oc1ccc(/C=C2/CCc3ccccc3C2=O)cc1	?	14µM*	?	0%
Clc1ccc(-c2cc(CSc3ccccc3)on2)cc1	-15%	3%	-1%	81%
CCOC(=O)CCCc1sc(N)nc1-c1[nH]c(=O)[nH]c1C	-5%	1%	?	1.5µM*
CCCc1cc(-c2n[nH]c(=S)n2CC(C)C)cs1	23%	?	?	43%
O=C(COC(=O)/C=C/c1ccc(C(F)(F)F)cc1)NC1CCS(=O)(=O)C1 (stereo not given)	-2%	nt	10%	-12%
O=C1CC(Sc2nnnn2C2CCCCC2)C(=O)N1c1ccccc1 (stereo not given)	?	6%	-12%	-6%
COc1ccc2nc3oc(C(=O)Nc4ccc(OC)c(OC)c4)cc3cc2c1	-8%	22µM*	-26%	3%
Cc1ccc(C)c(NC(=O)CC2NCCNC2=O)c1 (stereo not given)	nt	nt	0%	nt
COc1ccccc1-n1c(CNC(=O)c2cccc([N+](=O)[O-])c2C)n[nH]c1=S	9%	1%	7.9µM*	35%
Cc1cc(C)n(C2=NS(=O)(=O)c3ccccc32)n1	11%	13µM*	-1%	6%
Nc1nonc1C(=O)N1CCCCC1	-12%	0%	3%	?
